Test results from paper PMC6919601, “Identification of Plasmodium dipeptidyl aminopeptidase allosteric inhibitors by high throughput screening” (PLoS ONE, 2019).
Screen size: about 110,000 compounds; about 230 (0.21%) showed an effect of 50% or more. The full list was thinned out, with strong results kept by preference.

molecular target: DPAP1 (Plasmodium falciparum, UniProt Q8IIJ9); test: primary screen, percent inhibition; read by cleavage of a fluorogenic dipeptide substrate; higher = more effect of the substance; parameters: species or system P. falciparum D10 trophozoite lysates; single well
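Note: 30 min substrate incubation versus DMSO and 10 µM JCP410 controls.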

DPAP1, sequence (Q8IIJ9 whole entry, looked up): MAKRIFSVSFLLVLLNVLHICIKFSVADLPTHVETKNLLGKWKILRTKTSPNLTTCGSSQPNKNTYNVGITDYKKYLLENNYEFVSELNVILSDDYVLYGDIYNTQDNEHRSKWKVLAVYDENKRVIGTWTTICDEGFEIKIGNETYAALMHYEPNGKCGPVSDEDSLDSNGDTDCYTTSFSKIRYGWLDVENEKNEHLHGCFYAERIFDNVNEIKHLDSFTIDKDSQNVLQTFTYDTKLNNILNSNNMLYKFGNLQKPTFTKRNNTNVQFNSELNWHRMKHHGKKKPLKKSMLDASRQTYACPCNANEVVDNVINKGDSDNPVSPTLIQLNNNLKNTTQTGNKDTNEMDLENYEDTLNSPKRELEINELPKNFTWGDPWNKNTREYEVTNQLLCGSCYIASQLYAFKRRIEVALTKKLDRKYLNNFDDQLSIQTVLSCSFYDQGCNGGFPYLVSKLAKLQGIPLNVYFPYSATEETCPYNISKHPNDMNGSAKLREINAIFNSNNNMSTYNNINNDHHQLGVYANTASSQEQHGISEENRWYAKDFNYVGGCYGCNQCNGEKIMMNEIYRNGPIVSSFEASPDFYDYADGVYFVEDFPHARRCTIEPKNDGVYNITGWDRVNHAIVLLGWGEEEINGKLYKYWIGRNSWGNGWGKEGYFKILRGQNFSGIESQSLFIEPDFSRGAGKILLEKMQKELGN

Row | SMILES | % Inhibition @ 10 uM [%]
1 | CCOC(=O)c1sc(-c2ccccc2)nc1-c1ccc([N+](=O)[O-])cc1 | 2.86
2 | COc1ccc(-c2coc3cc(OC)ccc3c2=O)c(O)c1 | 62.1
3 | Cc1oc2ncnc(N3CCOCC3)c2c1C(=O)N(C)Cc1ccco1 | 4.76
4 | Cc1nsc2ccc3sccc3c12 | 1.72
5 | C(=C\c1ccccc1)/CN1CCN(C2CCN(Cc3ccccc3)CC2)CC1 | 1.88
6 | CC(NC(=O)c1noc2c1COc1ccccc1-2)c1ccc2c(c1)OCCO2 (stereo not drawn) | 21.3
7 | Cc1ccc(CNC(=O)C2CCCN(S(=O)(=O)c3cccc4nonc34)C2)cc1 (stereo not drawn) | -0.668
8 | CC(C)CC(NC(=O)N1CCC(N2CCCCC2)CC1)C(=O)NCC#N (stereo not drawn) | -0.972
9 | N#Cc1c(C(F)(F)F)cc(-c2cccs2)nc1SCC(=O)Nc1ccc(C(N)=O)cc1 | -7.55
10 | O=C1CC(Sc2ccccn2)C(=O)N1c1ccc(Br)cc1 (stereo not drawn) | 2.38
11 | N#Cc1c(-c2ccccc2)cc(-c2ccccc2)c(C#N)c1N | 0.716
12 | CCOC(=O)C1=C(CN2CCN(C(=O)OCC)CC2)NC(=O)NC1c1cccs1 (stereo not drawn) | -3.36
13 | CC(=O)ON1C(=O)C2C3c4ccccc4C(c4ccccc43)C2C1=O (stereo not drawn) | 38.9
14 | O=C(NCCc1ccc(Cl)cc1)c1noc2c1COc1ccccc1-2 | 82.6
15 | COc1ccc(NC(=O)c2ccc(C)c(Br)c2)cc1 | 2.42
16 | COc1cc(-c2cc(NC(=O)c3noc4c3COc3ccccc3-4)on2)cc(OC)c1OC | 4.86
17 | CS(=O)(=O)N(CC(=O)Nc1ccc2c(c1)OCCO2)c1cccc(F)c1 | 69.8
18 | COc1ccc(Br)cc1C1CC(=O)N2CN(Cc3ccco3)CSC2=C1C#N (stereo not drawn) | 60.5
19 | Cc1cc(S(=O)(=O)N2CCC(n3c(O)nc4ccccc43)CC2)ccc1-n1cnnn1 | -0.671
20 | COc1cc(-c2nnc3sc(-c4ccc(C)c(C)c4)nn23)cc(OC)c1OC | 29.8
21 | COC(=O)Nc1ccc(S(=O)(=O)N2CCN(c3ccccc3OC)CC2)cc1 | -5.13
22 | N#Cc1c(C(F)(F)F)cc(-c2cccs2)nc1SCC(=O)Nc1ccccn1 | 2.44
23 | CCOc1ccc(C2CC(=O)N3CN(Cc4cccnc4)CSC3=C2C#N)cc1 (stereo not drawn) | 56
24 | CN(C)CCN(Cc1ccccc1)c1ncnc2onc(-c3ccc(F)cc3)c12 | -2.52
25 | COc1cc2c(CC(=O)Nc3ccccc3)c(O)c(C)c(NCc3ccccc3)c2cc1OC | 13.4
26 | COc1ccccc1NC(=O)C1=C(C)N=C2CCCC(O)=C2C1c1ccc(OC)c(OC)c1 (stereo not drawn) | 2.51
27 | N#CCNC(=O)[C@H](CC1CCCCC1)NC(=O)c1sccc1Br | 1.35

Row | SMILES | % Inhibition @ 10 uM [%]
28 | CCOc1ccc(C2CC(=O)N3CN(CCO)CSC3=C2C#N)cc1 (stereo not drawn) | 61.2
29 | Cc1ccc(NC(=O)C(CC(C)C)N2Cc3ccccc3C2=O)nc1 (stereo not drawn) | -0.234
30 | Cc1ccsc1C1C(C#N)=C(N)SC(N)=C1C#N | 27.5
31 | CN(C)CCN(C)C1CCN(Cc2ccccc2)CC1 | 0.162
32 | CN1CSC2=C(C#N)C(c3cccc(OCc4ccccc4)c3)CC(=O)N2C1 (stereo not drawn) | 71.1
33 | O=C(NC1CCCCC1)C1CC(c2ccccc2F)=NO1 (stereo not drawn) | 7.39
34 | N#CC1=C(N)SC(N)=C(C#N)C1c1cccnc1 | 0.731
35 | c1cncc(C(c2c[nH]c3ccccc23)c2c[nH]c3ccccc23)c1 | 92.4
36 | Cn1ccc(C(=O)Nc2sc3c(c2C(N)=O)CCCCC3)n1 | 47
37 | CCc1c(C#N)c(SCC(=O)OC)nc2c1CCC2 | 4.16
38 | COCCN1C(=O)c2ccccc2C(C(=O)Nc2ccc(Cl)cn2)C1c1cccs1 (stereo not drawn) | 4.33
39 | Cc1cc(S(=O)(=O)N(Cc2ccccc2)Cc2ccccc2Cl)ccc1-n1cnnn1 | 58.7
40 | O=c1c2c3c(sc2[nH]c(=S)n1-c1ccccc1)CN(Cc1ccccc1)CC3 | 57.7
41 | N#Cc1c(C(F)(F)F)cc(-c2cccs2)nc1SCC(=O)O | 9.42
42 | N#CC1=C(N)SC(N)=C(C#N)C1c1ccc(Cl)cc1 | 50.8
43 | COc1ccccc1CNC(=O)Nc1noc2c1COc1ccccc1-2 | -0.539
44 | Cc1nnc2c(NCc3ccccc3)nc3ccc(C(=O)c4ccccc4)cc3n12 | 0.454
45 | CCn1cc(C(=O)Nc2ccccc2C(C)C)cn1 | 6.1
46 | Cc1ccc(C)c(-c2csc(Nc3ccc(C)c(Cl)c3)n2)c1 | 0.912
47 | CCOc1ccc2c(=O)c(Oc3ccccc3)c(C(F)(F)F)oc2c1 | -4.21
48 | CS(=O)(=O)c1sc2nc(-c3ccc(Br)cc3)cc(-c3ccccc3)c2c1N | -1.93
49 | Cc1cccc(CN2CCCC(O)C2)c1 (stereo not drawn) | -0.828
50 | CCOC(=O)C1=C(O)/C(=C\c2ccccc2OC)N=C1C | -1.6
51 | CCc1ccc(CNC(=O)C(CC)n2nc(C)c3sc4ccccc4c3c2=O)cc1 (stereo not drawn) | 90.8
52 | N#CC1=C2SCN(Cc3ccco3)CN2C(=O)CC1c1ccc(Cl)cc1 (stereo not drawn) | 42.2
53 | CC1=C(C)CC(C(=O)Nc2cccc(F)c2)C(C(=O)O)C1 (stereo not drawn) | -2.22
54 | Cc1ccc(O)c(/C=N/c2c(C)nn(C)c2C)c1 | 7.26

Row | SMILES | % Inhibition @ 10 uM [%]
55 | CC1(C)CC(=O)C2=C(C1)N1C(=C(C#N)C2c2cccnc2)N=C(N)c2c1sc1c2CCCCC1 (stereo not drawn) | -2.39
56 | COc1ccc(C2=NN(CCc3ccccn3)C(=O)C2)cc1 | -4.06
57 | Cn1cc(Br)c(C(=O)Nc2sc3c(c2C(N)=O)CCC3)n1 | 1.02
58 | O=S(=O)(NC1CCc2ccccc21)c1ccc(-n2cnnn2)cc1 (stereo not drawn) | -1.07
59 | COC(=O)c1sc2nc(-c3ccccc3)cc(-c3ccc(OC)cc3)c2c1N | 2.79
60 | Cc1nsc2ccc3ccccc3c12 | 3.36
61 | Cc1ccc(-c2cc(NC(=O)COc3ccc(C(C)C)cc3)on2)cc1 | -1.47
62 | CC1=CC2=NC(=O)/C(=C\c3cccn3CCCOc3ccc(C)cc3)C(=N)N2O1 | -1.43
63 | COc1ccc(-c2nc(CSc3nnc(C)n4c3cc3oc(C)cc34)c(C)o2)cc1 | 3.61
64 | COc1ccc(C(=O)N2CCN(CC(=O)N3CCOCC3)CC2)cc1 | 6.33
65 | COc1ccc2nc3sc(C(=O)NCCCN4CC(C)CC(C)C4)cc3cc2c1 (stereo not drawn) | -2.44
66 | CCCOc1ccc(CN(C(=O)c2nc(SC)ncc2Cl)C2CCS(=O)(=O)C2)cc1 (stereo not drawn) | -4.64
67 | CCCCCCSc1nnc2c(n1)[nH]c1ccccc12 | -2.35
68 | CCOC(=O)/C(C#N)=C/c1c(Oc2cccc(C)c2C)nc2ccccn2c1=O | 77.8
69 | Cc1ccccc1OCC(O)CN1CCN(CC(O)COc2ccccc2C)CC1 (stereo not drawn) | -0.053
70 | O=S(=O)(c1ccccc1)N1CCN(c2ccccc2)CC1 | 5.09
71 | COc1ccc(-c2cc(-c3ccccc3)nc(SCC(=O)N3CCOCC3)c2C#N)cc1 | 5.24
72 | O=C1NC(=O)c2c1cc1c3c2C2C=CCC2CN3CC2CC=CC12 (stereo not drawn) | 64.9
73 | Cc1nc2scc(C)n2c(=O)c1S(=O)(=O)NC1CCCCCCC1 | 72.2
74 | CCc1nn(CCCC(=O)NC2CCCCC2C)c(=O)c2cc3occc3n12 (stereo not drawn) | -0.281
75 | O=C(N/C(=C\c1ccco1)C(=O)N1CCN(C/C=C/c2ccccc2)CC1)c1ccccc1 | 2.09
76 | N=C1S/C(=C\c2c[nH]nc2-c2ccccc2)C(=O)N1c1nccs1 | 11.2
77 | COc1ccc(-c2ccc(C(=O)N3CCOCC3)cc2)cc1 | 85.3
78 | Cc1cc(-c2ccco2)c(C#N)c(S)n1 | 51.7
79 | COCc1c(C#N)c(S)nc(C)c1[N+](=O)[O-] | 30.8
80 | CCOc1ccc(C2CC(=O)N3CN(C4CCCCC4)CSC3=C2C#N)cc1 (stereo not drawn) | 46.6
81 | COc1ccc(-c2cc(-c3ccccc3)nc(N3CCOCC3)n2)cc1OC | -2.6

Row | SMILES | % Inhibition @ 10 uM [%]
82 | O=c1c2c3c(sc2[nH]c(=S)n1Cc1ccccc1)CCCC3 | 3.06
83 | Cc1ccc(N2C(=O)C3C4c5ccccc5C(C(C)O)(c5ccccc54)C3C2=O)cc1 (stereo not drawn) | 53.4
84 | O=C(NCCc1ccccc1)c1noc2c1CCc1ccccc1-2 | -7.85
85 | O=C1C(Nc2cccc(Br)c2)=C(N2CCCCC2)C(=O)c2ccccc21 | 1.84
86 | Cc1ccc(S(=O)(=O)N2CCCC2)cc1S(=O)(=O)N1CCCC1 | 1.52
87 | CN1CSC2=C(C#N)C(c3ccccc3Cl)CC(=O)N2C1 (stereo not drawn) | 56.6
88 | O=c1[nH]c(=S)[nH]c2sc3c(c12)CCC1(CCCCC1)C3 | 5.93
89 | O=C(/C=C/c1ccco1)c1ccc(C(=O)/C=C/c2ccco2)cc1 | -0.268
90 | O=C(O)c1cccc2c1NC(C(=O)O)C1CC=CC21 (stereo not drawn) | 65.6
91 | COc1ccc2ccccc2c1C1CC(=O)N2CN(C)CSC2=C1C#N (stereo not drawn) | 36.5
92 | CCOC(=O)/C(C#N)=C/c1c(Oc2ccccc2OC)nc2ccccn2c1=O | -5.1
93 | O=C1c2ccccc2C(=O)N1CNc1ccc(Cl)c(Cl)c1 | -1.17
94 | COCCNc1nc2c(S(=O)(=O)c3ccccc3)nnn2c2ccsc12 | -0.256
95 | O=C(CC1(O)C(=O)Nc2ccc(Br)cc21)c1ccc2ccccc2c1 (stereo not drawn) | 4.03
96 | CC(C)C[C@H](NC(=O)c1cc2cc(OCCN3CCOCC3)ccc2o1)C(=O)NC1COCC1=O (stereo partly drawn) | -8.26
97 | COc1ccc(/C=C(\C#N)C(N)=S)cc1 | -2.51
98 | CC(C)C[C@H](NC(=O)OCc1ccccc1)C(=O)NCC(=O)CN(Cc1ccco1)C(=O)OC(C)(C)C | -7.36
99 | Cc1[nH]c2ccccc2c1CCNC(=S)NC(C)(C)C | -0.431
100 | CCCc1nc2ccccc2n1Cc1ccccc1OC | 0.913
101 | CCOC(=O)c1cc(-c2ccccc2)n(CCC(=O)N2CCCC(C)C2)c1C (stereo not drawn) | 1.2
102 | Cc1cc(Oc2nc3ccccn3c(=O)c2/C=C(\C#N)c2nc3ccccc3[nH]2)ccc1Cl | 92.2
103 | NC(=O)c1c(NC(=O)C2CC2)sc2c1CCCCCC2 | 5.39
104 | CC1C(C#N)=C(SCC(=O)c2ccc(Cl)cc2)N=C2CC(C)(C)CC(O)=C21 (stereo not drawn) | 45.5
105 | Cc1cc(-c2ccco2)c(C#N)c(N)n1 | 1.38
